# Results filed as inconclusive are left out. Entries that show only a call come without a potency. Active and inactive are the calls of the source. The call rests on the fitted dose curve; in most records, active means well fitted inhibition curve with a large enough effect; inconclusive means small, poorly fitted or top-dose-only effect; inactive means no such curve, though single readings can be large or run the other way.
# Biological target: Luciferin 4-monooxygenase (Photinus pyralis) (UniProt P08659)
# Assay: FLuc inhibitory activity for the follow-up compounds in a biochemical assay with an in-house formulation of detection reagent
# In short: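 Purified P. pyralis luciferase (10 nM) in 50 mM Tris acetate, compounds titrated 12-point from ~25uM to 0.1nM. In-house detection reagent added (450uM ATP, 1mM D-luciferin, 500uM coenzyme A, 5mM DTT, 1% Triton-X100); luminescence imaged.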
# Chain of Luciferin 4-monooxygenase (Photinus pyralis) (P08659 whole entry, looked up): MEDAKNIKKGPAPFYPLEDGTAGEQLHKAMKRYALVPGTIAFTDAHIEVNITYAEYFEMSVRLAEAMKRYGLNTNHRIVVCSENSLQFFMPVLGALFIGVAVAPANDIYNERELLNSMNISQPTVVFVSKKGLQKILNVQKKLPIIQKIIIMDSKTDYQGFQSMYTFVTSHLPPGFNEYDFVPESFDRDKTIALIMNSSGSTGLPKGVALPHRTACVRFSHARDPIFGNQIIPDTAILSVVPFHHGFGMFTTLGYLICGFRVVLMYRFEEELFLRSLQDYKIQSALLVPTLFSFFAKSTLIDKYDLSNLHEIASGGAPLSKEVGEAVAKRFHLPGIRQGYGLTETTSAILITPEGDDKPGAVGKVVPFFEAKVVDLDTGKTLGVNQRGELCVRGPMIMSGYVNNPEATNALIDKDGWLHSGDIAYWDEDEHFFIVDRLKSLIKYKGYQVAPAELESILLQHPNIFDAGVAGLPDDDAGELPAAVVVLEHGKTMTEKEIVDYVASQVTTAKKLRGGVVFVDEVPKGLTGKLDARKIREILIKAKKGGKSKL
smiles,measurement,value
COc1ccc(CC(=O)Nc2cccc(C(=O)Nc3ccccc3C(=O)O)c2)cc1OC,Potency,inactive
